Records with an inconclusive call do not appear. Calls of active or inactive are those of the source. Rule for the calls: active = hit-call score of the fitted dose curve at least 0.9, where 1 is the maximum; inconclusive = response in the unintended direction; inactive = score below 0.9.
Target: rat GHB Receptor Antagonism, Tspan17 (gene 306771) (UniProt Q4V8E0)
Experiment: ERF_FR_GPCR_rGHB: Eurofins (ERF) G Protein-Coupled Receptor (GPCR) Radioligand Binding LeadHunter Assay for rat GHB Receptor Antagonism
Method: ERF_FR_GPCR_rGHB is a biochemical, single-readout assay that uses extracted gene-proteins in a cell-free assay. Measurements were taken 2 hour after chemical dosing in a 96-well plate. See GHB Rat Binding (Antagonist Radioligand) Assay, Cerep.ERF_FR_GPCR_rGHB is an assay component calculated from the ERF_FR_GPCR_rGHB assay. It is designed to measure radioligand binding using a type of binding reporter as detected by scintillation counting with radiometry technology.Data from the assay component ERF_FR_GPCR_rGHB was analyzed at the assay endpoint, ERF_FR_GPCR_rGHB, in the positive analysis fitting direction relative to DMSO as the negative control and baseline of activity. Using a type of binding reporter, loss-of-signal activity can be used to understand changes in binding as they relate to gene TSPAN17. To generalize the intended target to other relatable targets, this assay endpoint is annotated to the gpcr intended target family, where the subfamily is ghb .
Brain cortex of Wistar derived rats weighing 175 +/- 25 g are used to prepare GHB receptors in potassium buffer pH 6.0. A 1 mg aliquot is incubated with 20 nM [3H] NCS382 for 120 minutes at 4 C. Non-specific binding is estimated in the presence of 1 mM NCS382. Membranes are filtered and washed, the filters are then counted to determine [3H] NCS382 specifically bound. […]

Chain of rat GHB Receptor Antagonism, Tspan17 (gene 306771) (Q4V8E0 whole entry, looked up): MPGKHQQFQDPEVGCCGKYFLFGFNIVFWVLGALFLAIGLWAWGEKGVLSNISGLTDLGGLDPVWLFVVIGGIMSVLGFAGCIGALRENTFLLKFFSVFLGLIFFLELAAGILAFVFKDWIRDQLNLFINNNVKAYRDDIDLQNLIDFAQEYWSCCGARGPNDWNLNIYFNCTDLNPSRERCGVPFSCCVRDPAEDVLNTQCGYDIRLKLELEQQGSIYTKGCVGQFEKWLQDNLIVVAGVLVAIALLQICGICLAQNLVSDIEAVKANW

Q: `COc1cc(/C=C/C(=O)CC(=O)/C=C/c2ccc(O)c(OC)c2)ccc1O` was tested. Which AC50 did it give?
A: 1590 nM (active)

Q: For `O=C(/C=C/c1ccc(O)cc1)CC(=O)/C=C/c1ccc(O)cc1`, which AC50 is on record?
A: 1670 nM (active)

Source: PubChem BioAssay AID2284187 (EPA ToxCast)
